Assay outcomes deposited in PubChem by National Center for Advancing Translational Sciences (NCATS).
VDR inhibitor: vitamin D3 receptor (human) inhibition; Potency, µM, without a hit: max response, negative = inhibition, hits mostly inhibitors; VDR-SRC2-3 peptide fluorescence polarization, 2 h; P11473; 400,000 tested, 0.93% active; AID 504847; also: potency is read from the fitted curve at half-maximal effect; % is scaled to controls: 0 for no effect and ±100 for the full control effect
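Fluorescence polarization assay measuring small-molecule disruption of VDR binding to the coregulator peptide SRC2-3. Compounds were pin-transferred (23 nl) into the reagent mix and incubated 2 h at room temperature before reading.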
MBNL1-CUG inh: MBNL1-poly(CUG) RNA binding inhibition. Q9NR56. TR-FRET MBNL1-His/biotin-(CUG)12 binding, 665/545 ratio. Potency, µM (doses to about 57.5 µM), for the others: top-dose activity change, negative = inhibition, most hits filed as inhibitors. 280,000 tested, 0.036% active. AID 2675; active = well fitted inhibition curve with a large enough effect in the signal ratio, with a control signal flat, not every such curve was filed as active; inconclusive = small, poorly fitted or top-dose-only effect, or effect the other way, or a change in a side signal; inactive = no such curve, though single readings can be large or run the other way; the % refers to the signal ratio; also: potency is read from the fitted curve at half-maximal effect; % is scaled to controls: 0 for no effect and ±100 for the full control effect
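Compounds (final 92 nM to 58 uM) are added to His-tagged MBNL1 and biotin-(CUG)12, then terbium anti-His antibody and streptavidin-XL665 (5 nM final). After 60 min at room temperature, the 665/545 nm ratio is read.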
KCNH2 WT inh: inhibitors of human wildtype KCNH2 potassium channel; 340,000 tested, 0.37% active; Q12809; U2OS, BacMam KCNH2, thallium flux FluxOr; hits give low values; activity change, % at 1.84 µM;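 active = maximum activity change below -70%; inconclusive = maximum activity change between -70% and -50%; inactive = maximum activity change above -50%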; also: % is scaled to controls: 0 for no effect and ±100 for the full control effect
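U2OS cells transduced with wild-type KCNH2 virus are loaded with FluxOr dye for 45 min, and thallium flux is measured in kinetic reads before and after stimulation buffer. Rate constants are normalized to DMSO controls.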
KCNH2 3.1 inh: inhibitors of human KCNH2 3.1 potassium channel isoform | U2OS KCNH2 3.1, thallium flux FluxOr; hits give low values | activity change, % (tested at about 1.8 µM) | 340,000 tested, 0.95% active;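 active = maximum activity change below -70%; inconclusive = maximum activity change from -70% to -50%; inactive = maximum activity change above -50%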;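 also: thallium influx rate constant from kinetic fluorescence after stimulation buffer; % is scaled to controls: 0 for no effect and ±100 for the full control effect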
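Normalized rate constant (relative to positive and negative DMSO controls) derived from a 2 min kinetic fluorescence read after stimulation; U2OS cells expressing the 3.1 isoform via virus at 1.77 x 10^8 /mL.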
PLK1 PBD block: PLK1 (human) polo-box domain binding inhibition | P53350 | Plk1 PBD binding of FITC phosphopeptide, fluorescence polarization | Potency, µM, for inactives: max response, negative = inhibition, hits mostly inhibitors | 360,000 tested, 2.8% active; also: potency is read from the fitted curve at half-maximal effect; series mostly up to about 57 µM; % is scaled to controls: 0 for no effect and ±100 for the full control effect; nearly all actives have a fitted effect of over 65% in size
Target sequence (P53350 whole entry, looked up, the tested form may be a part): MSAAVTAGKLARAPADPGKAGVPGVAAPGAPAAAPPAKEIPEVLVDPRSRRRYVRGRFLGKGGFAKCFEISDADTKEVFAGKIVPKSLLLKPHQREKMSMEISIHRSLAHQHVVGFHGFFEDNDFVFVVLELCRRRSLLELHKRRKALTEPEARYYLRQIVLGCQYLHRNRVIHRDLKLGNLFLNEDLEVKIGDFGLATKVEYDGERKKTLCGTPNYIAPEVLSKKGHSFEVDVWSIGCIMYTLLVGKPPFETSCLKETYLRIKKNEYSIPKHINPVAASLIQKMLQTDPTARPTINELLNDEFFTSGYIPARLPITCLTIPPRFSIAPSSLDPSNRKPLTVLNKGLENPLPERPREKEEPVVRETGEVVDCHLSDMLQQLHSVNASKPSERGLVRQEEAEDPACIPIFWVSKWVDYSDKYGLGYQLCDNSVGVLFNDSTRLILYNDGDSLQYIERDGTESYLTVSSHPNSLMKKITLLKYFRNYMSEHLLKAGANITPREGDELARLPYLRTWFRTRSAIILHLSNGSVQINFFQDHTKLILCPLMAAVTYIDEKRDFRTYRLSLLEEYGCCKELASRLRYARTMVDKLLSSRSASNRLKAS
CBFb-RUNX1 inh: CBF-beta/RUNX1 interaction disruption; Q01196+Q13951; AlphaScreen CBFb-His/RUNX1-biotin binding, biochemical; Potency, µM (series often up to 59.8 µM), without a hit: top-dose activity, negative = inhibition, actives largely listed as inhibitors; 230,000 tested, under 10 active; AID 1477; also: % of control where 0% means no effect
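AlphaScreen binding: CBFb-His and RUNX1-biotin (30 nM each) preincubated 20 min, compound added for 15 min, then nickel and streptavidin beads for 90 min, all at room temperature. Disruption of the interaction by any mechanism counts as activity.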
Active calls of the source: *; ? = inconclusive; . = no result given; [ ] = another dose, or the depositor's remark. The list is not random: actives were taken first. Their share in the collection is about 3.8%. Unless noted, calls follow the shape of the dose curve; as a rule, active = well fitted curve in the direction sought with a large enough effect; inconclusive = small, poorly fitted or top-dose-only effect, or another doubt; inactive = no such curve, though single readings can be large; an effect the other way counts as inactive or inconclusive.

SMILES	VDR inhibitor	MBNL1-CUG inh	KCNH2 WT inh	KCNH2 3.1 inh	PLK1 PBD block	CBFb-RUNX1 inh
O=C(O)c1cc(-c2ccc(-c3ccc(F)cc3)o2)nc2ccccc12	?	22%	-14	18	15µM*	.
Cc1c(NC2=C(Cl)C(=O)N(c3ccccc3Cl)C2=O)c(=O)n(-c2ccccc2)n1C	-24%	3%[11.5 µM]	0	-7	?	?
CCCn1c2ccccc2c2cnn(CC(=O)NC3CCC(C)CC3)c(=O)c21 (centres undefined)	-6%	11%	-3	13	2%	.
O=C(N/N=C/c1ccc([N+](=O)[O-])o1)c1cc2c(ccc3ccccc32)o1	-11%	14%	1	-2	15µM*	12%
COc1ccccc1NC(=O)CN(c1cc(C)cc(C)c1)S(=O)(=O)c1c(C)[nH]c(=O)[nH]c1=O	-4%	.	.	.	.	.
CCC(=O)Nc1ccc(C2=Nn3c(nnc3C(C)C)SC2)cc1	-29%	0%	-4	-8	24µM*	.
CC1CCc2sc(NC(=S)NC(=O)c3ccccc3)c(C#N)c2C1 (centres undefined)	?	11%	2	-2	?	-6%
CCCCOc1ccc(CNC(=O)CCCN2C(=O)CSc3c2c(C)nn3-c2ccccc2)cc1	1%	.	.	.	.	.
CCc1cc2c(=O)n(Cc3ccco3)c(SCC(=O)N(C)C3CCS(=O)(=O)C3)nc2s1 (centres undefined)	?	.	-90*	-111*	?	-13%
CC1=NN(c2ccc(C)cc2)C(=O)/C1=C\c1ccc(Br)s1	-21%	.	4	5	-21%	-18%
CCOc1ccc(N(C(=O)OC(C)(C)C)C(=O)c2ccc(O[Si](C)(C)C(C)(C)C)cc2)c(I)c1	2%	.	.	.	.	13%
CCN1CCN(C(=O)/C=C/c2ccc(C(C)C)cc2)CC1	0%	.	50	-35	-8%	.
CC(=O)c1sc2nsc(SCCN3CCCC3)c2c1N	-9%	?	-6	-32	7.5µM*	-6%
CC1(C)O[C@@H]2C[C@H]3[C@@H]4CCC5=CC(=O)C=C[C@]5(C)[C@H]4C(O)C[C@]3(C)[C@]2(C(=O)CO)O1 (some centres undefined)	2%	.	.	.	.	.
CC(C)Oc1ccc(C(=O)Nc2nnc3n2CCS3)cc1	3%	.	.	.	.	.
COC(=O)c1sc(-c2ccccc2)cc1NC(=O)Nc1ccc(F)cc1	5%	.	.	.	.	.
O=c1[nH]c(=O)n(Cc2ccccc2)c2nc(-c3ccc(Oc4ccc(F)cc4)c([N+](=O)[O-])c3)n(CCO)c12	-5%	5%	-28	-86*	2%	-10%
S=c1[nH]c2cc3ccccc3cc2[nH]1	-8%	?	-5	-3	30µM*	1%
COC(=O)C1=C(C)N(Cc2ccccc2)C(=NCc2cc(OC)c(OC)c(OC)c2)N[C@H]1c1ccc(Br)cc1	-11%	-5%	-14	-86*	?	.
CC(=O)C1=C(O)C(=O)N(c2ccccn2)C1c1ccccc1[N+](=O)[O-] (centres undefined)	?	?	-8	6	3.4µM*	.
O=C(c1cccs1)N(Cc1cccnc1)c1nc2ccc(F)cc2s1	12%	.	.	.	.	.
CCOC(=O)Cc1csc(NS(=O)(=O)c2ccc(F)cc2)n1	-17%	-6%	7	0	21µM*	2%
CCOC(=O)c1scc(-c2ccccc2)c1S(=O)(=O)Nc1ccc(N(C)C)cc1	20µM*	.	.	.	.	.
O=C(NCCCc1nc2ccccc2n1Cc1ccc(F)cc1)C1CCCCC1	10%	.	.	.	.	.
